Among the data in PubChem BioAssay (Tox21) are Potency and activity change, positive = activation values, retold here.

The nature of assay [1]: qHTS assay to identify small molecule agonists of H2AX - cell viability counter screen (AID 1224847; calls by dose curve; further: nearly all actives have a fitted effect of over 30% in size; further: potency means the concentration at half of the fitted maximal effect). Particulars: CHO-K1 viability, CellTiter-Glo luminescence, 3 h; series mostly up to 154 µM. The method, boiled down: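 CHO-K1 cells plated overnight at 37C, then exposed 3 h at 37C to compounds at 15 concentrations (0.76% DMSO final). Viability by CellTiter-Glo luminescence after 30 min at room temperature.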
In general terms: qHTS replaces the single test concentration by a dilution series.

The nature of assay [2]: qHTS assay to identify small molecule antagonists of the estrogen related receptor (ERR) signaling pathway from Tox21 library (AID 1224848). Further: nearly all actives have a fitted effect of over 50% in size. Further: potency means the concentration at half of the fitted maximal effect. The conditions noted are these: ERR reporter cell line, luciferase antagonist mode, 18 h; series mostly up to 92.4 µM. The method, boiled down:
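ERR cell line, 2,000 cells/well. 6 h settle, then compound (DMSO) added; 18 h at 37 C; ONE-Glo luminescence after 30 min RT.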

The nature of assay [3]: qHTS assay to identify small molecule agonists of the estrogen related receptor (ERR) signaling pathway from Tox21 library (AID 1224849; calls by dose curve; further: nearly all actives have a fitted effect of over 15% in size). The conditions noted are these: ERR reporter cell line, ONE-Glo luciferase, 18 h; at 92.4 µM (top of the series) unless noted. The essentials:
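Quantitative HTS in agonist format: NTP ERR cell line, compounds transferred in DMSO after 6 h plating, 18 h incubation at 37 C, ONE-Glo luminescence endpoint.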

The nature of assay [4]: qHTS RealTime-Glo MT Cell Viability Assay in HEK293 cells - 32 hour (AID 1224868). Further: nearly all actives have a fitted effect of over 50% in size. Further: potency means the concentration at half of the fitted maximal effect. The conditions noted are these: RealTime-Glo luminescence; series mostly up to 76.8 µM. The essentials:
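Luminescence generated by NanoLuc from substrate produced by living HEK293 cells served as the viability signal. Each value reflects the reading at its stated time point during continuous 40 h compound exposure at 37 C.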

Assay [5] is described as follows: A CellTox Green Cytotoxicity Assay to monitor cytotoxicity in HEK293 cells - 0 hour (AID 1224869). Further: nearly all actives have a fitted effect of over 50% in size. Further: potency means the concentration at half of the fitted maximal effect. Particulars: CellTox Green fluorescence; series mostly up to 76.8 µM. The essentials:
(§1)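 Dead-cell fluorescence measured kinetically: asymmetric cyanine dye, HEK293, 600 cells/well, 5 h settle, 23 nL cpd/DMSO, 37 C, reads 0–40 h every 8 h.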

Assay [6] in a line: A CellTox Green Cytotoxicity Assay to monitor cytotoxicity in HEK293 cells - 40 hour (AID 1224871). Further: nearly all actives have a fitted effect of over 45% in size. Further: potency means the concentration at half of the fitted maximal effect. Particulars: CellTox Green fluorescence; series mostly up to 76.8 µM. The essentials:
as §1

Assay [7] is described as follows: qHTS RealTime-Glo MT Cell Viability Assay in HepG2 cells - 24 hour (AID 1224867). Further: nearly all actives have a fitted effect of over 50% in size. Further: potency means the concentration at half of the fitted maximal effect. Particulars: RealTime-Glo luminescence; series mostly up to 76.8 µM. The method, boiled down:
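Tox21 10K library screened in qHTS format on HepG2 cells carrying RealTime-Glo reagents. Compounds were added after a 5 h preincubation, and the luminescent signal from continuous culture was measured repeatedly during 40 h treatment.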

Assay [8] is described as follows: qHTS RealTime-Glo MT Cell Viability Assay in HepG2 cells - 40 hour (AID 1224870). Further: nearly all actives have a fitted effect of over 50% in size. Further: potency means the concentration at half of the fitted maximal effect. Particulars: RealTime-Glo luminescence; series mostly up to 76.8 µM. The method, boiled down:
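Real-time viability: cells seeded at 600 per well together with NanoLuc and cell-permeant prosubstrate, compounds added after 5 h incubation. Luminescence tracked at 0, 8, 16, 24, 32 and 40 h of exposure.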

Unmarked numbers belong to inactive results. Inconclusive results are not listed. Calls of active or inactive are those of the source. Unless noted, the call rests on the fitted dose curve; in most records, active means well fitted curve in the direction sought with a large enough effect in the repeat runs; inconclusive means weak or mixed curves; inactive means no such curve, though single readings can be large; an effect the other way counts as inactive or inconclusive.
On the % scale 0 is the no-effect control and ±100 the full control effect.

Turning to `CCCCCCOc1cc(C)c(O)c(C)c1C`, the Potency is 102 µM (active) in assay [1], 61.9 µM (active) in assay [2], 15.7 µM (active) in assay [4] and 44.2 µM (active) in assay [6]. In assay [3], the activity change, positive = activation was -42.5%. Also, in assay [5], the Potency result is “inactive”.
Regarding `CC(C)c1cccc(C(C)C)c1N1C(=O)c2ccc(O)cc2C1=O`, the Potency is 80 µM (active) in assay [1], 49 µM (active) in assay [7] and 43.6 µM (active) in assay [8]. In assay [5], the Potency entry is “inactive”.
`Brc1ccccc1-c1ccccc1`: the Potency result in assay [2], in assay [7], in assay [4], in assay [5] and in assay [8] was “inactive” each time.
`C=CC(=O)OCC(O)COc1ccccc1` (stereo unspecified): the Potency result in assay [4], in assay [5] and in assay [8] was “inactive” each time.
As for `O=C(Oc1ccccc1)c1cccc(C(=O)Oc2ccccc2)c1`, the Potency entry in assay [7], in assay [5], in assay [8] and in assay [6] was “inactive” throughout.
For the molecule `Clc1ccc(C(Cn2ccnc2)OCc2ccsc2Cl)c(Cl)c1` (stereo unspecified), the values for the Potency in assay [2] and in assay [4] were 18.8 µM (active) and 19 µM (active), respectively. In addition, in assay [3], the activity change, positive = activation was -53.5% [at 42.5 µM]. For the same molecule, the Potency result in assay [5] was “inactive”.
Consider `CN(C)c1ccc(N=NS(=O)(=O)O)cc1`, for which the Potency entry in assay [7], in assay [5], in assay [8] and in assay [6] was “inactive” throughout.
In the case of `c1cc2c3c(c1)ccc1cccc(c13)C2`, the figures for the Potency in assay [2] and in assay [6] were 70.1 µM (active) and 50 µM (active), respectively. The activity change, positive = activation in assay [3] is -42.3%. For the same molecule, the Potency result in assay [7], in assay [5] and in assay [8] was “inactive” throughout.
With `CC(NCCC(c1ccccc1)c1ccccc1)c1ccccc1` (stereo unspecified), the Potency in assay [7] was 21.3 µM (active); in assay [4], 19 µM (active); in assay [8] it was 21.3 µM (active); in assay [6], 21.3 µM (active). Besides, the Potency entry in assay [5] is “inactive”.
For `CCCCCCC(C)Nc1ccc(Nc2ccccc2)cc1` (stereo unspecified), the Potency in assay [4] is 24.5 µM (active). Moreover, the Potency entry in assay [5] was “inactive”.
Turning to `Cc1ccc(-n2[nH]c(C)c(N=Nc3cccc(-c4cccc(C(=O)O)c4)c3O)c2=O)cc1C`, the Potency entry in assay [1], in assay [5], in assay [8] and in assay [6] was “inactive” in each case.
As for `Cc1cc2c(C(C)C)c(O)c(O)c(C=O)c2c(O)c1-c1c(C)cc2c(C(C)C)c(O)c(O)c(C=O)c2c1O`, the Potency was 7.5 µM (active) in assay [2]; 21.3 µM (active) in assay [7]; 12 µM (active) in assay [4]; 26.8 µM (active) in assay [8]; 19 µM (active) in assay [6]. In addition, in assay [3], the activity change, positive = activation is -47.3% [at 42.5 µM]. The Potency entry in assay [5] is “inactive”.
`C=CCCCCCCC=C`: the Potency result in assay [7], in assay [4], in assay [5] and in assay [8] was “inactive” each time.
For the molecule `Clc1ccccc1CN1CCc2sccc2C1`, the Potency result in assay [7], in assay [5] and in assay [8] was “inactive” in each case.
Regarding `COc1cc(C=C2CCC/C(=C\c3ccc(O)c(OC)c3)C2=O)ccc1O`, the Potency was 8.41 µM (active) in assay [2], 23.9 µM (active) in assay [4] and 23.9 µM (active) in assay [8]. Besides, the activity change, positive = activation in assay [3] was -63.1% [at 42.5 µM]. Also, the Potency entry in assay [5] is “inactive”.
Turning to `N#CSCSc1nc2ccccc2s1`, the Potency in assay [7] is 38.9 µM (active); in assay [4] it was 19.5 µM (active); in assay [8], 24.5 µM (active); in assay [6], 11 µM (active). Further, the Potency result in assay [5] was “inactive”.
For the molecule `CCC(C)(C)c1cc(O)c(C(C)(C)CC)cc1O`, the Potency in assay [2] is 68.6 µM (active). Also, the activity change, positive = activation in assay [3] was -67.5%. Also, the Potency result in assay [5] and in assay [8] was “inactive” throughout.
Take `O=C1c2c(O)ccc(O)c2C(=O)c2c(NCCNCCO)ccc(NCCNCCO)c21`: the Potency in assay [2] is 0.75 µM (active); in assay [7], 9.52 µM (active); in assay [4], 0.0239 µM (active); in assay [8] it was 7.56 µM (active). Moreover, in assay [3], the activity change, positive = activation was -59.3% [at 42.5 µM]. In addition, the Potency entry in assay [5] and in assay [6] was “inactive” in each case.
As to `CNC(=O)c1cc(Oc2ccc(NC(=O)Nc3ccc(Cl)c(C(F)(F)F)c3)cc2)ccn1`, the Potency in assay [2] is 8.41 µM (active); in assay [4], 3.01 µM (active). Moreover, in assay [3], the activity change, positive = activation is -59.1% [at 42.5 µM]. The Potency entry in assay [5] and in assay [6] was “inactive” each time.
Turning to `COC(=O)NCCC[Si](OC)(OC)OC`, the Potency entry in assay [2], in assay [7], in assay [4], in assay [5], in assay [8] and in assay [6] was “inactive” each time. Also, in assay [3], the activity change, positive = activation was -7.77%.
Turning to `CCCCCCCCCCCCN(CCO)CCO`, the Potency is 60.9 µM (active) in assay [2]; 48.8 µM (active) in assay [7]; 43.5 µM (active) in assay [4]; 38.7 µM (active) in assay [8]; 54.7 µM (active) in assay [6]. Besides, the activity change, positive = activation in assay [3] was -79.7%. Also, in assay [5], the Potency result was “inactive”.
For the molecule `Cc1c(-c2ccc(O)cc2)n(Cc2ccc(OCCN3CCCCCC3)cc2)c2ccc(O)cc12`, the Potency is 15.1 µM (active) in assay [7], 9.52 µM (active) in assay [8] and 16.9 µM (active) in assay [6]. In addition, the Potency entry in assay [5] is “inactive”.
`C[C@@]12C(=O)OC(=O)[C@]1(C)C1CCC2O1`: the results for the Potency in assay [7] and in assay [8] were 4.77 µM (active) and 1.69 µM (active), respectively. In addition, the Potency entry in assay [5] and in assay [6] was “inactive” in each case.
Consider `Cc1cccc(C)c1NC(=O)CN1CCN(CCCC(c2ccc(F)cc2)c2ccc(F)cc2)CC1`, for which the Potency in assay [7] and in assay [8] was 23.9 µM (active) throughout. Moreover, the Potency entry in assay [5] was “inactive”.
In the case of `CCCCCCCC/C=C\CCCCCCCC(=O)N(C)CC(=O)O`, the activity change, positive = activation in assay [3] was -30%. The Potency result in assay [7], in assay [5] and in assay [8] was “inactive” throughout.
For the molecule `C[n+]1c2cc(N)ccc2cc2ccc(N)cc21` (tested in a mixture with another compound), the Potency in assay [4] is 5.35 µM (active); in assay [5], 23.9 µM (active); in assay [6] it was 23.9 µM (active).
For the molecule `CC(O)C#CC(C)O` (stereo unspecified), the Potency result in assay [5] is “inactive”. Moreover, the Potency in assay [6] is 54.4 µM (active).
